# From the supplement of paper PMC8728848
# Only a selection was taken, and the strongest signals are over-represented in it overall.
# B1: Als3-N (Candida albicans) (protein)
# chain: KTITGVFNSFNSLTWSNAATYNYKGPGTPTWNAVLGWSLDGTSASPGDTFTLNMPCVFKFTTSQTSVDLTAHGVKYATCQFQAGEEFMTFSTLTCTVSNTLTPSIKALGTVTLPLAFNVGGTGSSVDLEDSKCFTAGTNTVTFNDGGKKISINVDFERSNVDPKGYLTDSRVIPSLNKVSTLFVAPQCANGYTSGTMGFANTYGDVQIDCSNIHVGITKGLNDWNYPVSSESFSYTKTCSSNGIFITYKNVPAGYRPFVDAYISATDVNSYTLSYANEYTCAGGYWQRAPFTLRWTGYRNSDAGSNGIVIVATTRTVTDSTTAVTTLPFDPNRDKTKTIEILKPIPTTTITTSYVGVTTSYLTKTAPIGETATVIVDIPYHTTTTVTSKWTGTITSTTTHTNPTDSIDTVIVQVP
# Key:
# Assay in all cases: glycan array binding signal (z-score within array); higher = stronger binding
# Settings in all cases: glycan notation: IUPAC condensed, linker removed
# Fuc(a1-2)Gal = molecular target: Fuc(a1-2)Gal
# Summary of the method: (§1)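 Glycan array binding is given as a within-array Z-score, which can be read as non-binding when negative. The arrays, 3228 of them, came from the Consortium for Functional Glycomics database and were retained only where the protein sequence was available. Z-scores were averaged across arrays of the same protein sequence at different concentrations or buffers and across linkers.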
# Fuc(a1-2)Gal(b1-3)GlcNAc = molecular target: Fuc(a1-2)Gal(b1-3)GlcNAc
# Summary of the method: as §1
# [1] = molecular target: Fuc(a1-2)Gal(b1-3)GlcNAc(b1-3)[Gal(b1-4)GlcNAc(b1-6)]Gal(b1-4)Glc
# Summary of the method: as §1
# [2] = molecular target: Fuc(a1-2)Gal(b1-3)[Fuc(a1-4)]GlcNAc
# Summary of the method: as §1
# [3] = molecular target: Fuc(a1-2)Gal(b1-4)Fuc(a1-3)]GlcNAc(b1-2)Man(a1-3)[Fuc(a1-2)Gal(b1-4)[Fuc(a1-3)]GlcNAc(b1-2)Man(a1-6)]Man(b1-4)GlcNAc(b1-4)GlcNAc
# Summary of the method: as §1
# [4] = molecular target: Fuc(a1-2)Gal(b1-4)GlcNAc6S
# Summary of the method: as §1
# [5] = molecular target: Fuc(a1-2)[Gal(a1-3)]Gal(b1-4)GlcNAc(b1-6)GalNAc
# Summary of the method: as §1
# [6] = molecular target: Fuc(a1-2)[GalNAc(a1-3)]Gal(b1-3)GalNAc(b1-3)Gal(a1-4)Gal(b1-4)Glc
# Summary of the method: as §1
# [7] = molecular target: Fuc(a1-2)[GalNAc(a1-3)]Gal(b1-3)GlcNAc(b1-6)GalNAc
# Summary of the method: as §1
# [8] = molecular target: Gal(a1-3)[Gal(a1-4)]Gal(b1-4)GlcNAc
# Summary of the method: as §1
# [9] = molecular target: Gal(b1-3)GlcNAc(a1-3)Gal(b1-4)GlcNAc
# Summary of the method: as §1
# Gal(b1-3)GlcNAc(b1-2)Man = molecular target: Gal(b1-3)GlcNAc(b1-2)Man
# Summary of the method: as §1
# [10] = molecular target: Gal(b1-3)[Fuc(a1-4)]GlcNAc(b1-2)Man
# Summary of the method: as §1
# [11] = molecular target: Gal(b1-3)[Fuc(a1-4)]GlcNAc(b1-3)Gal(b1-3)[Fuc(a1-4)]GlcNAc
# Summary of the method: as §1
# [12] = molecular target: Gal(b1-3)[Neu5Ac(b2-6)]GalNAc
# Summary of the method: as §1
# Gal(b1-4)GlcNAc = molecular target: Gal(b1-4)GlcNAc
# Summary of the method: as §1
# [13] = molecular target: Gal(b1-4)GlcNAc(b1-2)[Gal(b1-4)GlcNAc(b1-4)]Man(a1-3)[GlcNAc(b1-4)][Gal(b1-4)GlcNAc(b1-2)Man(a1-6)]Man(b1-4)GlcNAc(b1-4)GlcNAc
# Summary of the method: as §1
# [14] = molecular target: Gal(b1-4)GlcNAc(b1-3)Gal(b1-4)GlcNAc(b1-2)Man(a1-3)[Gal(b1-4)GlcNAc(b1-3)Gal(b1-4)GlcNAc(b1-2)Man(a1-6)]Man(b1-4)GlcNAc(b1-4)GlcNAc
# Summary of the method: as §1
# [15] = molecular target: Gal(b1-4)GlcNAc(b1-3)Gal(b1-4)GlcNAc(b1-3)Gal(b1-4)GlcNAc(b1-2)Man(a1-3)[Gal(b1-4)GlcNAc(b1-3)Gal(b1-4)GlcNAc(b1-3)Gal(b1-4)GlcNAc(b1-2)Man(a1-6)]Man(b1-4)GlcNAc(b1-4)GlcNAc
# Summary of the method: as §1
# [16] = molecular target: GalNAc(b1-4)GlcNAc(b1-2)Man
# Summary of the method: as §1
# Glc(a1-6)Glc(a1-6)Glc = molecular target: Glc(a1-6)Glc(a1-6)Glc
# Summary of the method: as §1
# [17] = molecular target: GlcNAc(a1-4)Gal(b1-4)GalNAc
# Summary of the method: as §1
# [18] = molecular target: GlcNAc(a1-4)Gal(b1-4)GlcNAc(b1-3)Gal(b1-4)GlcNAc
# Summary of the method: as §1
# [19] = molecular target: GlcNAc(a1-6)Gal(b1-4)GlcNAc
# Summary of the method: as §1
# [20] = molecular target: GlcNAc(b1-3)Gal(b1-4)GlcNAc(b1-3)Gal(b1-4)GlcNAc(b1-2)Man(a1-3)[GlcNAc(b1-3)Gal(b1-4)GlcNAc(b1-3)Gal(b1-4)GlcNAc(b1-2)Man(a1-6)]Man(b1-4)GlcNAc(b1-4)GlcNAc
# Summary of the method: as §1
# [21] = molecular target: GlcNAc(b1-3)Gal(b1-4)GlcNAc(b1-3)Gal(b1-4)GlcNAc(b1-2)[GlcNAc(b1-3)Gal(b1-4)GlcNAc(b1-3)Gal(b1-4)GlcNAc(b1-6)]Man(a1-6)[GlcNAc(b1-3)Gal(b1-4)GlcNAc(b1-3)Gal(b1-4)GlcNAc(b1-2)Man(a1-3)]Man(b1-4)GlcNAc(b1-4)[Fuc(a1-6)]GlcNAc
# Summary of the method: as §1
# [22] = molecular target: GlcNAc(b1-3)Gal(b1-4)GlcNAc(b1-3)Gal(b1-4)GlcNAc(b1-3)Gal(b1-4)GlcNAc(b1-2)[GlcNAc(b1-3)Gal(b1-4)GlcNAc(b1-3)Gal(b1-4)GlcNAc(b1-3)Gal(b1-4)GlcNAc(b1-6)]Man(a1-6)[GlcNAc(b1-3)Gal(b1-4)GlcNAc(b1-3)Gal(b1-4)GlcNAc(b1-3)Gal(b1-4)GlcNAc(b1-2)Man(a1-3)]Man(b1-4)GlcNAc(b1-4)[Fuc(a1-6)]GlcNAc
# Summary of the method: as §1
# [23] = molecular target: GlcNAc(b1-4)GlcNAc(b1-4)GlcNAc
# Summary of the method: as §1
# [24] = molecular target: GlcNAc6S(b1-3)Gal(b1-4)GlcNAc
# Summary of the method: as §1
# [25] = molecular target: Man(a1-2)Man(a1-2)Man(a1-6)[Man(a1-3)]Man
# Summary of the method: as §1
# Man(a1-2)Man(a1-3)Man = molecular target: Man(a1-2)Man(a1-3)Man
# Summary of the method: as §1
# [26] = molecular target: Man(a1-2)Man(a1-6)[Man(a1-3)]Man(a1-6)[Man(a1-2)Man(a1-2)Man(a1-3)]Man
# Summary of the method: as §1
# [27] = molecular target: Neu5Ac(a2-3)Gal(b1-3)GlcNAc(b1-2)Man
# Summary of the method: as §1
# [28] = molecular target: Neu5Ac(a2-3)Gal(b1-3)GlcNAc(b1-2)Man(a1-3)[GlcNAc(b1-4)][Neu5Ac(a2-3)Gal(b1-3)GlcNAc(b1-2)Man(a1-6)]Man(b1-4)GlcNAc(b1-4)GlcNAc
# Summary of the method: as §1
# [29] = molecular target: Neu5Ac(a2-3)Gal(b1-3)[Neu5Ac(a2-6)]GlcNAc(b1-3)[Fuc(a1-3)[Gal(b1-4)]GlcNAc(b1-6)]Gal(b1-4)Glc
# Summary of the method: as §1
# [30] = molecular target: Neu5Ac(a2-3)Gal(b1-4)GlcNAc(b1-2)Man(a1-3)[GlcNAc(b1-4)][Neu5Ac(a2-3)Gal(b1-4)GlcNAc(b1-2)Man(a1-6)]Man(b1-4)GlcNAc(b1-4)GlcNAc
# Summary of the method: as §1
# [31] = molecular target: Neu5Ac(a2-3)Gal(b1-4)GlcNAc(b1-3)Gal(b1-4)GlcNAc(b1-3)Gal(b1-4)GlcNAc(b1-2)Man(a1-3)[Neu5Ac(a2-3)Gal(b1-4)GlcNAc(b1-3)Gal(b1-4)GlcNAc(b1-3)Gal(b1-4)GlcNAc(b1-2)Man(a1-6)]GalNAc
# Summary of the method: as §1
# [32] = molecular target: Neu5Ac(a2-3)Gal(b1-4)GlcNAc(b1-3)Gal(b1-4)GlcNAc(b1-6)[Gal(b1-3)]GalNAc
# Summary of the method: as §1
# [33] = molecular target: Neu5Ac(a2-3)Gal(b1-4)GlcNAc(b1-6)GalNAc
# Summary of the method: as §1
# [34] = molecular target: Neu5Ac(a2-3)Gal(b1-4)GlcNAc(b1-6)[Gal(b1-3)]GalNAc
# Summary of the method: as §1
# [35] = molecular target: Neu5Ac(a2-3)[GalNAc(b1-4)]Gal(b1-4)GlcNAc
# Summary of the method: as §1
# [36] = molecular target: Neu5Ac(a2-3)[Neu5Ac(a2-6)]GalNAc
# Summary of the method: as §1
# Neu5Ac(a2-6)Gal(b1-4)Glc = molecular target: Neu5Ac(a2-6)Gal(b1-4)Glc
# Summary of the method: as §1
# [37] = molecular target: Neu5Ac(a2-6)Gal(b1-4)GlcNAc(b1-2)Man(a1-3)[Neu5Ac(a2-6)Gal(b1-4)GlcNAc(b1-2)Man(a1-6)]Man(b1-4)GlcNAc(b1-4)[Fuc(a1-6)]GlcNAc
# Summary of the method: as §1
# [38] = molecular target: Neu5Ac(a2-6)Gal(b1-4)GlcNAc(b1-2)Man(a1-6)[Man(a1-3)]Man(b1-4)GlcNAc(b1-4)GlcNAc
# Summary of the method: as §1
# [39] = molecular target: Neu5Ac(a2-6)Gal(b1-4)GlcNAc(b1-2)[Neu5Ac(a2-6)Gal(b1-4)GlcNAc(b1-4)]Man(a1-3)[GlcNAc(b1-4)][Neu5Ac(a2-6)Gal(b1-4)GlcNAc(b1-2)[Neu5Ac(a2-6)Gal(b1-4)GlcNAc(b1-6)]Man(a1-6)]Man(b1-4)GlcNAc(b1-4)GlcNAc
# Summary of the method: as §1
# [40] = molecular target: Neu5Ac(a2-6)Gal(b1-4)GlcNAc(b1-3)Gal(b1-3)GlcNAc
# Summary of the method: as §1
# [41] = molecular target: Neu5Ac(a2-6)Gal(b1-4)GlcNAc(b1-3)Gal(b1-4)GlcNAc(b1-3)Gal(b1-4)GlcNAc(b1-2)Man(a1-3)[Neu5Ac(a2-6)Gal(b1-4)GlcNAc(b1-3)Gal(b1-4)GlcNAc(b1-3)Gal(b1-4)GlcNAc(b1-2)Man(a1-6)]GalNAc
# Summary of the method: as §1
# [42] = molecular target: Neu5Gc(a2-3)Gal(b1-3)[Fuc(a1-4)]GlcNAc
# Summary of the method: as §1
binder,measurement,setting,value
B1,glycan array binding signal (z-score),Fuc(a1-2)Gal,-0.276
same,glycan array binding signal (z-score),Fuc(a1-2)Gal(b1-3)GlcNAc,-0.288
same,glycan array binding signal (z-score),[1],-0.291
same,glycan array binding signal (z-score),[2],-0.271
same,glycan array binding signal (z-score),[3],2.75
same,glycan array binding signal (z-score),[4],-0.257
same,glycan array binding signal (z-score),[5],-0.082
same,glycan array binding signal (z-score),[6],-0.14
same,glycan array binding signal (z-score),[7],-0.223
same,glycan array binding signal (z-score),[8],-0.221
same,glycan array binding signal (z-score),[9],2.03
same,glycan array binding signal (z-score),Gal(b1-3)GlcNAc(b1-2)Man,0.065
same,glycan array binding signal (z-score),[10],0.115
same,glycan array binding signal (z-score),[11],2.42
same,glycan array binding signal (z-score),[12],0.915
same,glycan array binding signal (z-score),Gal(b1-4)GlcNAc,-0.168
same,glycan array binding signal (z-score),[13],-0.288
same,glycan array binding signal (z-score),[14],8.26
same,glycan array binding signal (z-score),[15],3.26
same,glycan array binding signal (z-score),[16],0.231
same,glycan array binding signal (z-score),Glc(a1-6)Glc(a1-6)Glc,-0.244
same,glycan array binding signal (z-score),[17],-0.081
same,glycan array binding signal (z-score),[18],-0.232
same,glycan array binding signal (z-score),[19],-0.233
same,glycan array binding signal (z-score),[20],3.11
same,glycan array binding signal (z-score),[21],2.36
same,glycan array binding signal (z-score),[22],3.08
same,glycan array binding signal (z-score),[23],-0.099
same,glycan array binding signal (z-score),[24],-0.1
same,glycan array binding signal (z-score),[25],-0.257
same,glycan array binding signal (z-score),Man(a1-2)Man(a1-3)Man,-0.226
same,glycan array binding signal (z-score),[26],-0.361
same,glycan array binding signal (z-score),[27],-0.29
same,glycan array binding signal (z-score),[28],-0.11
same,glycan array binding signal (z-score),[29],-0.237
same,glycan array binding signal (z-score),[30],-0.08
same,glycan array binding signal (z-score),[31],4.72
same,glycan array binding signal (z-score),[32],0.08
same,glycan array binding signal (z-score),[33],-0.202
same,glycan array binding signal (z-score),[34],-0.233
same,glycan array binding signal (z-score),[35],2.21
same,glycan array binding signal (z-score),[36],-0.049
same,glycan array binding signal (z-score),Neu5Ac(a2-6)Gal(b1-4)Glc,-0.187
same,glycan array binding signal (z-score),[37],-0.102
same,glycan array binding signal (z-score),[38],-0.309
same,glycan array binding signal (z-score),[39],-0.151
same,glycan array binding signal (z-score),[40],-0.283
same,glycan array binding signal (z-score),[41],2.56
same,glycan array binding signal (z-score),[42],-0.341
